This note sets out measurements from PubChem BioAssay.

Assay [1] has as its system Plasmodium falciparum Sir2 (PF13_0152, Sir2A). The experiment in a line: Plasmodium falciparum Sir2A binding compounds – biochemical, small-molecule microarray, 635 nm fluorescence, primary screen (AID 1098).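 Further: score merges spot fluorescence intensity with its signal-to-noise ratio.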 Conditions: fluorescence 635 nm, higher = more signal.
The nature of assay [2]: probe aDKK1 binding to arrayed compounds – biochemical, biotinylated probe, 635/667 nm fluorescence, primary screen (AID 1099).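 Further: score merges 667nm spot fluorescence with signal to noise across triplicate slides; reference of the scale not given here.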 Particulars: small-molecule microarray, higher = more signal.
Assay [3] can be described thus: probe aCHRDL2 binding to arrayed compounds – biochemical, biotinylated probe, 635/667 nm fluorescence, primary screen (AID 1100). Conditions: small-molecule microarray, higher = more signal.
A short description of assay [4]: change in splice reporter luminescence, either direction, cell-based, HEK293, spliceosome inhibition project, primary screen (AID 1101).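 Further: HEK293 cells carrying a splicing-competent luciferase reporter gene; test concentration not given here.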 Particulars: HEK293 splicing luciferase reporter, 24 h, higher = more signal, called active from +8 up or from −8 down. Background: Reporter assays use an easily measured gene product as a stand-in for the process of interest.
The target in assay [5] is Fibroblast growth factor 10 (Homo sapiens) (UniProt O15520). The experiment in a line: compounds binding fibroblast growth factor 10 – biochemical, small-molecule microarray, 635 nm fluorescence, primary screen (AID 1102). Particulars: FGF10 binding, fluorescence 635 nm, higher = more signal.
The test system of assay [6] is glycogen synthase kinase-3 (GSK3A per assay name; protocol says GSK3B). The experiment in a line: compounds binding glycogen synthase kinase-3 – biochemical, small-molecule microarray, 635 nm fluorescence, GSK3A, primary screen (AID 1103). Further: the record names both GSK3A and GSK3B. Conditions: fluorescence 635 nm, higher = more signal.
Assay [7] concerns the target Epidermal growth factor receptor (Homo sapiens) (UniProt P00533). The experiment in a line: compounds binding epidermal growth factor receptor – biochemical, small-molecule microarray, 635 nm fluorescence, primary screen (AID 1104).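 Further: score merges 667 nm emission intensity with spot signal to noise over triplicate slides.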 Conditions: EGFR binding, higher = more signal.
Assay [8] has as its target Follistatin-related protein 3 (Homo sapiens) (UniProt O95633). The experiment in a line: compounds binding follistatin-related protein 3 – biochemical, small-molecule microarray, 635 nm fluorescence, primary screen (AID 1105).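 Further: score merges emission near 667 nm and signal to noise per printed spot across three slides.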 Particulars: FSTL3 binding, higher = more signal.
For assay [9], the target named is Dickkopf-related protein 1 (Homo sapiens) (UniProt O94907). The experiment in a line: small molecules binding DKK1 protein – biochemical, small-molecule microarray, 635 nm fluorescence scan, primary screen (AID 1106).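 Further: score merges emission near 667 nm with signal to noise over three replicate slides.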 Conditions: higher = more signal.
Assay [10] concerns Inhibin beta A chain (activin A). The experiment in a line: small molecules binding activin A – biochemical, small-molecule microarray, 635 nm fluorescence scan, primary screen (AID 1107).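 Further: mouse activin A protein probed at 4.33 µg/mL on printed slides; score merges bound-protein fluorescence near 667 nm with spot signal-to-noise.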 Conditions: INHBA, higher = more signal.

Activity calls are given as the source filed them.

Sequence of Epidermal growth factor receptor (Homo sapiens) (P00533 whole entry, looked up): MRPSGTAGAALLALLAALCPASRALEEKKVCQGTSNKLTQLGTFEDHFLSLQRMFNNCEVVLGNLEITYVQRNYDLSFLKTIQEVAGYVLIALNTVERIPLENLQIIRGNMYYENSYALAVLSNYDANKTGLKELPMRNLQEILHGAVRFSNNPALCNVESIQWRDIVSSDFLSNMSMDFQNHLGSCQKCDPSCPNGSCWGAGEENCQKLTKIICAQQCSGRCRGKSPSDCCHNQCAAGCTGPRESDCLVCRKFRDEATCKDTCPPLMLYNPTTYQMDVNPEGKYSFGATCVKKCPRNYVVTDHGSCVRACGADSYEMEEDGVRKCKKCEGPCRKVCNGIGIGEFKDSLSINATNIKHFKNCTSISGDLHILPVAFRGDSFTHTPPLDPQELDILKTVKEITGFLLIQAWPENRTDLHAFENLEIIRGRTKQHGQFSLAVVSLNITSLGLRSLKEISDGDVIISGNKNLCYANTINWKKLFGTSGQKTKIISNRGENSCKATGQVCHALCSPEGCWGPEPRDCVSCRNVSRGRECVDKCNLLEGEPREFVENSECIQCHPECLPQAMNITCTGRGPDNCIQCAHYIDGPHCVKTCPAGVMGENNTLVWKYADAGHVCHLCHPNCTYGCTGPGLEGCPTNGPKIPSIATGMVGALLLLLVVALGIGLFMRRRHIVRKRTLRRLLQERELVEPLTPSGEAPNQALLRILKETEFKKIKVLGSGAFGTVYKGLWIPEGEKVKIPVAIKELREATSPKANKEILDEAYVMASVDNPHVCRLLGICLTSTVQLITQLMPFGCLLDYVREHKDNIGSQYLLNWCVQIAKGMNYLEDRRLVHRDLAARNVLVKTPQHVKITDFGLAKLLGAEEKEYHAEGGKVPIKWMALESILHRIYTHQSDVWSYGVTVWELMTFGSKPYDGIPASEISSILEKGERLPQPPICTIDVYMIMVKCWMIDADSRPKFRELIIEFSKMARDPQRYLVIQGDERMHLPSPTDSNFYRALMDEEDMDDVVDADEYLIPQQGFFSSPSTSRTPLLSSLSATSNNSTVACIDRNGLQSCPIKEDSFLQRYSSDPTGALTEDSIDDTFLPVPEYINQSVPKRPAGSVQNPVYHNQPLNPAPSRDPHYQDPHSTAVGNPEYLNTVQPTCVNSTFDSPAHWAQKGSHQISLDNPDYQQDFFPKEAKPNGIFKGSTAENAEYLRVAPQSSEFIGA
Sequence of Dickkopf-related protein 1 (Homo sapiens) (O94907 whole entry, looked up): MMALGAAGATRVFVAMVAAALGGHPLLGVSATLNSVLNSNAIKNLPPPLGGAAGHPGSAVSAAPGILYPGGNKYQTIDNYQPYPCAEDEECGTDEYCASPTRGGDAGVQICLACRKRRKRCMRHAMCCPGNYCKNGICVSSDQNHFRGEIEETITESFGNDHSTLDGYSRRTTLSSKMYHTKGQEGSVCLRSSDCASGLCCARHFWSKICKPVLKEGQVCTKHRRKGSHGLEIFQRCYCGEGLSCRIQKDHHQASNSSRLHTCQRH
Sequence of Fibroblast growth factor 10 (Homo sapiens) (O15520 whole entry, looked up): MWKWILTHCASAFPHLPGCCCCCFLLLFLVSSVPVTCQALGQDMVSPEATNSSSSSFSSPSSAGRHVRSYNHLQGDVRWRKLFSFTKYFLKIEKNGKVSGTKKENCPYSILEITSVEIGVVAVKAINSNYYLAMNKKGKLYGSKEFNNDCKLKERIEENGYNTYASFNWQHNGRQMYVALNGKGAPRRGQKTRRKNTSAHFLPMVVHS
Sequence of Follistatin-related protein 3 (Homo sapiens) (O95633 whole entry, looked up): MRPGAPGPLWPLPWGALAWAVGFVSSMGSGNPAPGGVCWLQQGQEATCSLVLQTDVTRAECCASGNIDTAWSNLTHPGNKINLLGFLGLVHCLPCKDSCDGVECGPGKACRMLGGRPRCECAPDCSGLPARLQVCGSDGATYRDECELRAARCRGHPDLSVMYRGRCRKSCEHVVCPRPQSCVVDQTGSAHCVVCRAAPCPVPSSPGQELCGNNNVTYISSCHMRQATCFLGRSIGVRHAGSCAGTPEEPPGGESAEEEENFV

Turning to `N#Cc1ccc(C(O)C2C=CC3C(=O)NC(=O)C3N2Nc2ccccn2)cc1` (stereo not given), the composite z-score in assay [1] was 0.348; in assay [2], -0.164; in assay [3], 0.425; in assay [5] it was 0.0221; in assay [6], 0.137; in assay [7], 0.362. The composite z-score in [8] is -0.193; in assay [9], 0.0057; in assay [10], 0.921. Moreover, in assay [4], the z-score is -0.785 (inactive).
Consider `CC1CC/C=C\[C@H]2OC34C=CCN(CCN5CCOCC5)C(=O)[C@H]3N(CCCCCCO)C(=O)[C@@H]4C2C(=O)O1` (stereo not given in full), for which the composite z-score in assay [1] was 0.195; in [2], -0.301; in assay [3], 0.0746; in assay [5] it was -0.721; in [6], -0.993; in assay [7], -1. Further, the composite z-score in assay [8] was -0.704; in assay [9], -0.355; in [10], 0.516. Moreover, the z-score in assay [4] is 0.433 (inactive).
Turning to `CN(C)C(=O)[C@]1(Cc2ccccc2)N=C(c2ccc(OCCCO)cc2)O[C@@H]1c1ccccc1`, the composite z-score in [1] is 0.747; in assay [2], 0.129; in [3], 0.624; in assay [5] it was 1.13; in [6], 1.29; in assay [7] it was -0.515. Besides, the composite z-score in [8] was 0.289; in assay [9], -0.698; in assay [10] it was 0.231. Further, the z-score in [4] is -0.012 (inactive).
`COC(=O)[C@H](Cc1ccc(O)cc1)N1CC2=CCCC=C[C@@H]2[C@H]1[C@H](O)Cc1ccccc1`: the composite z-score is 0.751 in assay [1]; -0.301 in [2]; -0.538 in assay [3]; 0.477 in [5]; -0.159 in [6]; 0.72 in assay [7]. Besides, the values for the composite z-score in [8], in [9] and in assay [10] were 0.255, 0.0139 and 0.493, respectively. Also, the z-score in [4] is -1.07 (inactive).
On to `COC(=O)[C@@]1(Cc2ccccc2CN=[N+]=[N-])COC(c2ccc(OCCCO)cc2)=N1`, for which the composite z-score is 1.97 in assay [1]; 0.269 in assay [2]; 1.23 in [3]; -1.76 in [5]; -1.02 in [6]; -1.76 in assay [7]. Further, the figures for the composite z-score in [8], in [9] and in assay [10] were -1.68, -3.61 and -1.48, respectively. In assay [4], the z-score was 0.861 (inactive).
With `CN1C(=O)[C@]2(CCS(=O)(=O)c3ccccc3)N=C(c3ccc(OCCCO)cc3)O[C@@H]2c2ccccc21`, the composite z-score is 1.38 in [1]; 0.0991 in [2]; 0.89 in assay [3]; 0.458 in assay [5]; 1.33 in assay [6]; -0.0528 in assay [7]. Moreover, the composite z-score in assay [8] amounted to 0.669; in assay [9], 0.367; in assay [10] it was 0.3. Besides, the z-score in [4] is -0.674 (inactive).
`CCC(CC)C(O)C1C=CC2C(=O)N(C)C(=O)C2N1N1CCCCC1` (stereo not given): the composite z-score amounted to 0.669 in assay [1]; 1.72 in assay [2]; 0.906 in [3]; 0.91 in assay [5]; 0.93 in assay [6]; 0.411 in assay [7]. Besides, the composite z-score in [8] worked out at 1.43; in assay [9], 0.233; in assay [10], 0.539. Besides, the z-score in [4] is 1.58 (inactive).
For `O=C1N(CCS(=O)(=O)c2ccccc2)c2ccccc2[C@@H]2OC(c3ccc(OCCCO)cc3)=N[C@]12CCS(=O)(=O)c1ccccc1`, the composite z-score in assay [1] was found to be 0.982; in [2], 0.753; in [3], 0.585; in assay [5], 0.989; in assay [6] it was 1.26; in [7] it was 0.917. Further, the composite z-score in assay [8] is 1.42; in assay [9], 1.16; in assay [10], 0.878. In addition, the z-score in assay [4] is -0.254 (inactive).
Consider `NCCCC[C@@H]1NC(=O)[C@H]2C[C@@H](C(=O)NCc3ccc(F)cc3)[C@@H](c3cccc(OCCO)c3)N2C1=O`, for which the composite z-score was 1.43 in [1]; 0.0142 in assay [2]; -0.142 in [3]; 1.32 in assay [5]; 1.34 in [6]; 0.803 in assay [7]. In addition, the composite z-score turned out to be 1.47 in assay [8], 1.6 in assay [9] and 0.799 in assay [10]. The z-score in assay [4] is -0.436 (inactive).
Regarding `CC(C)[C@@H](C(=O)O)n1cc(-c2ccccc2)nn1`, the composite z-score in [1] is 0.377; in assay [2] it was 0.824; in assay [3] it was 0.69; in assay [5], 0.737; in assay [6] it was 1.27; in assay [7], 0.262. For the same compound, the composite z-score came to 0.256 in assay [8], 0.0435 in assay [9] and 0.48 in assay [10]. Moreover, the z-score in [4] is 0.317 (inactive).
Turning to `CC(C)CNC(=O)[C@@H]1c2ccccc2C(=O)N(C(C)C)[C@H]1c1ccc(CO)cc1`, the composite z-score was 1.36 in [1]; 0.0026 in assay [2]; 0.763 in [3]; -0.787 in assay [5]; -0.221 in assay [6]; -0.5 in [7]. The composite z-score in assay [8] was -0.573; in [9], -0.382; in assay [10] it was 0.849. Besides, the z-score in assay [4] is -1.26 (inactive).
In the case of `CN(C)CCCC[C@@H]1NC(=O)[C@H]2C[C@@H](C(=O)NCc3ccc(F)cc3)[C@@H](c3ccc(O)cc3)N2C1=O`, the composite z-score was 0.298 in [1]; 0.0179 in [2]; -0.4 in assay [3]; 1.2 in assay [5]; 0.902 in assay [6]; 0.0583 in [7]. The composite z-score was 0.571 in assay [8], 0.776 in assay [9] and 0.853 in assay [10]. Moreover, the z-score in assay [4] is 0.163 (inactive).
On to `CCCCC(=C=CC[C@@H](O)c1cccc(OCCO)c1)CCO`, for which the composite z-score in assay [1] is 1.36; in [2], -0.252; in assay [3], 0.254; in [5], 0.504; in assay [6] it was -0.224; in assay [7], -0.556. Besides, the composite z-score in [8] is -0.254; in [9], -0.591; in [10] it was 0.134. For the same compound, the z-score in [4] was 0.413 (inactive).
Regarding `COCCOC(=O)N1C(=O)[C@@]2(c3cc(C#CC4(O)CCCCCC4)ccc31)[C@H](c1ccc(OCCO)cc1)N1[C@H](c3ccccc3)[C@H](c3ccccc3)OC(=O)[C@H]1[C@@H]2C(=O)N1CCCCCCC1`, the composite z-score was determined as 1.74 in assay [1]; 1.63 in assay [2]; 0.965 in assay [3]; 1.35 in assay [5]; 1.32 in assay [6]; 0.825 in [7]. Moreover, the composite z-score is 1.51 in assay [8], 0.988 in assay [9] and 1.74 in assay [10]. Further, the z-score in [4] was -1.55 (inactive).
